Structures can show the parent of a compound that is named as a salt.
System: Saccharomyces cerevisiae BY4741 SeMeCo community
Assay: z-score of subpopulation abundance vs DMSO median, subpopulation auxotrophic for HLM; higher = larger share of this subpopulation than in DMSO controls
Settings: 10 µM; 24 h; SM minimal medium; subpopulation (auxotrophy): HLM
Description: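 Fluorescent four-plasmid SeMeCo (self-establishing metabolically cooperating S. cerevisiae BY4741 community; plasmids pH-mRuby2, pL-mWasabi, pU-eCFP, pM-TagRFP657) was grown 24 h in minimal SM medium with each Selleck FDA-approved drug at 10 µM in 384-well plates. Cells were fixed and imaged by high-content confocal microscopy. For each auxotrophic subpopulation (and the prototroph), a z-score gives the deviation from the DMSO vehicle-control population median.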

Structure (SMILES) | z-score of subpopulation abundance
CN1CCN(C2=Nc3ccccc3Oc3ccc(Cl)cc32)CC1 [Loxapine Succinate] | 0.21
CCCOc1ccc2c(c1)CC[C@@H]1[C@@H]2CC[C@]2(C)[C@@H](OC)CC[C@@H]12 [Promestriene] | 0.48
Cc1cc(C)nc(NS(=O)(=O)c2ccc(N)cc2)n1 [Sulfamethazine] | 0.59
CN1CC2c3ccccc3Oc3ccc(Cl)cc3C2C1 (stereo not given) [Asenapine maleate] | -0.53
CC[C@H]1OC(=O)[C@H](C)[C@@H](O[C@H]2C[C@@](C)(OC)[C@@H](O)[C@H](C)O2)[C@H](C)[C@@H](O[C@@H]2O[C@H](C)C[C@H](N(C)C)[C@H]2O)[C@](C)(O)C[C@@H](C)CN(C)[C@H](C)[C@@H](O)[C@]1(C)O [Azithromycin Dihydrate] | 0.07
OCCOCCN1CCN(C2=Nc3ccccc3Sc3ccccc32)CC1 [Quetiapine Fumarate] | 0.55
O=C(Nc1cccc(C2=NCCN2)c1)Nc1cccc(C2=NCCN2)c1 [Imidocarb dipropionate] | -0.49
Nc1nc2c(ncn2COCCO)c(=O)[nH]1 [Aciclovir] | -0.49
CCN(CC)CCOC(=O)c1ccc(N)cc1Cl [Chloroprocaine HCl] | -0.23
CO/N=C(\C(=O)N[C@@H]1C(=O)N2C(C(=O)O)=C(COC(N)=O)CS[C@H]12)c1ccco1 [Cefuroxime sodium] | -1.17
OCc1ccc(Cl)cc1Cl [2,4-dichlorobenzyl alcohol] | 0.03
CC(=O)OCC(CCn1cnc2cnc(N)nc21)COC(C)=O [Famciclovir] | 1.57
C[n+]1ccccc1/C=N/O [Pralidoxime chloride] | -0.4
CC/C(=C(\c1ccccc1)c1ccc(OCCN(C)C)cc1)c1ccccc1 [Tamoxifen] | 0.89
O=C(N[C@H](CO)[C@H](O)c1ccc([N+](=O)[O-])cc1)C(Cl)Cl [Chloramphenicol] | 0.01
OCc1ccccc1O[C@@H]1O[C@H](CO)[C@@H](O)[C@H](O)[C@H]1O [Salicin] | -0.5
O=C([O-])CC(O)(CC(=O)[O-])C(=O)[O-].O=C([O-])CC(O)(CC(=O)[O-])C(=O)[O-].[Bi+3].[K+].[K+].[K+].[K+].[K+] [Bismuth Subcitrate Potassium] | 1.76
CC/C(=C(/CC)c1ccc(O)cc1)c1ccc(O)cc1 [Diethylstilbestrol] | -0.67
O=C1NC(=O)C(c2ccccc2)(c2ccccc2)N1 [Phenytoin] | -0.09
O=c1ccc2ccc(OCCCCN3CCN(c4cccc5sccc45)CC3)cc2[nH]1 [Brexpiprazole] | -0.13

Structure (SMILES) | z-score of subpopulation abundance
NC(=O)[C@@H]1CC[C@@H]2CN1C(=O)N2OS(=O)(=O)O [Avibactam sodium] | 0.54
CC[C@H]1OC(=O)C[C@@H](O)[C@H](C)[C@@H](O[C@@H]2O[C@H](C)[C@@H](O[C@H]3C[C@@](C)(O)[C@@H](O)[C@H](C)O3)[C@H](N(C)C)[C@H]2O)[C@@H](CC=O)C[C@@H](C)C(=O)/C=C/C(C)=C/[C@@H]1CO[C@@H]1O[C@H](C)[C@@H](O)[C@@H](OC)[C@H]1OC [Tylosin] | 0.99
COc1c(N2C[C@@H]3CCCN[C@@H]3C2)c(F)cc2c(=O)c(C(=O)O)cn(C3CC3)c12 [Moxifloxacin HCl] | 0.72
NC(=N\CCCCCC/N=C(N)/N=C(\N)Nc1ccc(Cl)cc1)/N=C(\N)Nc1ccc(Cl)cc1 [Chlorhexidine diacetate] | 1.2
Nc1nc(=O)[nH]cc1F [Flucytosine] | 35.5
C[N+]1(C)[C@@H]2C[C@@H](OC(=O)C(O)(c3cccs3)c3cccs3)C[C@H]1[C@@H]1O[C@@H]12 [Tiotropium Bromide hydrate] | -0.78
CC(C(=O)O)c1ccc2c(c1)Cc1cccnc1O2 (stereo not given) [Pranoprofen] | 0.61
CN1[C@@H]2CC[C@H]1C[C@@H](OC(=O)c1c[nH]c3ccccc13)C2 [Tropisetron] | 1.12
CC(c1cc2ccccc2s1)N(O)C(N)=O (stereo not given) [Zileuton] | 0.43
CC(=O)O[C@H]1C[C@@]2(C)[C@@H](C[C@@H](O)[C@H]3[C@@]4(C)CC[C@@H](O)[C@@H](C)[C@@H]4CC[C@@]32C)/C1=C(\CCC=C(C)C)C(=O)O [Fusidate Sodium] | 1.04
CCCCCC(=O)O[C@]1(C(C)=O)CC[C@H]2[C@@H]3CCC4=CC(=O)CC[C@]4(C)[C@H]3CC[C@@]21C [Hydroxyprogesterone caproate] | 0.65
O=C1OC(CN2CCOCC2)CN1/N=C/c1ccc([N+](=O)[O-])o1 (stereo not given) [Furaltadone HCl] | -0.4
C[N+]1(C)CCC(=C(c2ccccc2)c2ccccc2)CC1 [Diphemanil Methylsulfate] | -0.02
c1ccc(C2CN3CCSC3=N2)cc1 (stereo not given) [Tetramisole HCl] | -0.45
C=C1CCN([C@H](C)[C@](O)(Cn2cncn2)c2ccc(F)cc2F)CC1 [Efinaconazole] | 10.7
CCn1cc(C(=O)O)c(=O)c2cc(F)c(N3CCNCC3)nc21 [Enoxacin Sesquihydrate] | -0.85
CCn1cc(C(=O)O)c(=O)c2cc(F)c(N3CCNCC3)nc21 [Enoxacin] | -0.64
O=C(O)c1cccnc1Nc1cccc(C(F)(F)F)c1 [Niflumic acid] | 0.59
CC[C@H]1OC(=O)[C@H](C)[C@@H](O[C@H]2C[C@@](C)(OC)[C@@H](O)[C@H](C)O2)[C@H](C)[C@@H](O[C@@H]2O[C@H](C)C[C@H](N(C)C)[C@H]2O)[C@](C)(O)C[C@@H](C)C(=O)[C@H](C)[C@H]2OC(=O)O[C@@]21C [Erythromycin Cyclocarbonate] | 0.52
CCC(C)(C)c1ccc(CC(C)CN2C[C@@H](C)O[C@@H](C)C2)cc1 (stereo not given in full) [Amorolfine HCl] | 10.3
